HSF1 activator: increases HSF-1 driven luciferase reporter signal | NIH3T3-HGL HSF-1 luciferase reporter, MG132, 8 h; 100% = twice DMSO control signal | AID 504408 | actives 1.7% (n = 300,000) | activation, % at 9 µM;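 active = mean replicate activation of at least 50% with a set share of replicates each reaching 50%; inconclusive = only one of those two conditions met; inactive = mean below 50% and too few replicates reaching it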;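 note: 0% = median of the neutral control wells and 100% = twice that signal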
FXN GAA850 act: frataxin GAA850 promoter activation | HEK293 lucGAA850 FXN promoter luciferase reporter, 24 h; percent of 10 µM SAHA response | AID 540364 | actives 0.56% (n = 360,000) | activation, % at 6 µM;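 active = activation above the average of all compounds screened plus 3 SD, cutoff fixed separately per campaign, cut at about 7.5% in these data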;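 note: 0% = DMSO wells and 100% = 10 µM SAHA wells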
AHR activator: activators of human aryl hydrocarbon receptor; AHR-responsive luciferase reporter cells, luminescence; activation, % at 5 µM; actives 2.5% (n = 320,000); AID 2796; in the data active = activation above about 47%;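 note: 0% = vehicle wells and 100% = reference agonist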
Target sequence (P35869 whole entry, looked up): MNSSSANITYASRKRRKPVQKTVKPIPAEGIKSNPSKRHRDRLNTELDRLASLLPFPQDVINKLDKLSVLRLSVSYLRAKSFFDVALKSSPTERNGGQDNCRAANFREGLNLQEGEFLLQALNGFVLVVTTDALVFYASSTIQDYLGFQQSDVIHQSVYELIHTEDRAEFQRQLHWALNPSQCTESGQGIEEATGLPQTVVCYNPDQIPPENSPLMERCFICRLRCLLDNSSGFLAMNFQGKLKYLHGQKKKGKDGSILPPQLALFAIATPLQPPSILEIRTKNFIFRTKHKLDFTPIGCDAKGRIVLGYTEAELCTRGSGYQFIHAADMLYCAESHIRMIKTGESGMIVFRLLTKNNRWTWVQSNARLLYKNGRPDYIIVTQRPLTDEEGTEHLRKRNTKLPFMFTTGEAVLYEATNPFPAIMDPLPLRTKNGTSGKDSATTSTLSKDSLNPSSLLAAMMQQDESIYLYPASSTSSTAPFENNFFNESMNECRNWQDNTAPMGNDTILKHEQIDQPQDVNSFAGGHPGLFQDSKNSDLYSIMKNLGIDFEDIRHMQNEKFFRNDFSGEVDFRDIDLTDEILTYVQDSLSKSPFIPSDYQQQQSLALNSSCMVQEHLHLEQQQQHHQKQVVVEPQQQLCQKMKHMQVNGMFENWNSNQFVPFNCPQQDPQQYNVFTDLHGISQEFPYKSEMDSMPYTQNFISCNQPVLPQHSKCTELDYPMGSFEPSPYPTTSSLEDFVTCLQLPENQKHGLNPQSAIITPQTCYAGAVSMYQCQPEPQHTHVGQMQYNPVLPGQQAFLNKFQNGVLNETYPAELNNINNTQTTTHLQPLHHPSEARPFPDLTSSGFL
HSF1 inh: HSF1 inhibition | NIH3T3-HGL HSE-luciferase, MG132-induced, luminescence 8 h; hits give low values | activity change, negative = inhibition, % at 7.5 µM (by protocol) | actives 0.77% (n = 300,000);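 active = more than half of replicate wells show activity change below -50%, luminescence cut by over half; inconclusive = some wells, but at most half, below -50%; inactive = no replicate well below -50%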;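 note: luciferase reports HSF-1 transcriptional activity via heat shock element; 0% = median of DMSO wells and -100% = zero luminescence signal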
The depositor's hits bear a star; ? = inconclusive; / = no result shown. An excerpt weighted towards active compounds, which were near 4.6% of everything screened.

SMILES	HSF1 activator	FXN GAA850 act	AHR activator	HSF1 inh
CC1(C)CC(=O)c2cnn(-c3nc4ccccc4[nH]3)c2C1	-3.1	1.2	2.5	7.2
CN1CCN(c2ccccc2NC(=O)c2cc(Br)ccc2Cl)CC1	-6.0	-0.3	55.1*	-0.5
COc1ccccc1OCCn1cc(/C=N/n2cnnc2)c2ccccc21	28.0	3.5	49.4*	3.5
COc1ccc(-c2c(-c3ccsc3)oc3ccc(N4CCOCC4)cc23)cn1	-8.3	1.9	58.7*	1.1
COc1ccc(NC(=O)c2cc(CN3C(=O)c4ccccc4C3=O)ccc2OC)cn1	-73.8	-2.6	-18.1	-67.4*
O=C(NCCCN1CCOCC1)c1cc(-c2ccc(Br)cc2)nc2ccccc12	0.0	0.3	75.3*	-1.9
CC1(O)c2ccccc2C(=O)N1CCc1ccccc1F (centres undefined)	14.9	3.0	76.3*	2.4
O=C(NNC(=S)Nc1cccc(Cl)c1)c1ccccc1	28.7	4.9	0.9	27.4
CC1CCN(C(C(=O)Nc2ccc3c(c2)OCO3)c2ccccc2)CC1 (centres undefined)	6.2	-1.8	47.9*	2.2
CCc1ccc(C(=O)N/N=C(\C)c2ccncc2)s1	-78.7	1.0	36.4	-73.7*
COc1ccc(-c2nc3ccccn3c2NC2CCCCC2)cc1SC1CCCCC1	0.2	0.7	11.1	6.7
O=C(OC1CCCCC1)c1cc2ccccc2oc1=O	51.5*	6.0	-0.8	34.7
CSc1ccccc1OCc1cc(C(=O)N(C)Cc2ccc3nsnc3c2)no1	46.8	4.6	11.9	20.5
CC(OC(=O)c1cc(=O)[nH]c2ccccc12)C(=O)Nc1ccc(Cl)cn1 (centres undefined)	/	1.1	6.9	/
COc1ccc(C(=O)N2CCCC(c3nc(-c4cccs4)no3)C2)cc1 (centres undefined)	58.7*	-1.0	4.4	12.2
O=C(CSc1ccccc1)NN1C(=O)c2ccccc2C1=O	-8.4	-0.1	0.3	0.3
O=C(N/N=C/c1ccc2ccccc2c1)c1ccc(COc2ccc3c(c2)CCC3)o1	2.0	1.8	47.2*	-0.4
CCOC(=O)[C@@H]1[C@H]2COc3cc(OC)ccc3[C@@H]2N2C(=O)N(c3ccc(F)cc3)C(=O)[C@@]12C	/	-1.3	0.8	/
CSc1ccc(CN2CCC(C)(Oc3ccccc3)C2)cc1 (centres undefined)	/	1.2	/	/
Nc1nc2n(c1C(=O)c1ccccc1)CCC2	-75.5	2.4	3.2	-70.1*
COc1ccc(/C=C2/SC(=O)NC2=O)cc1	/	1.7	7.9	/
COc1cc(NS(=O)(=O)c2ccc(C)cc2)c2ncccc2c1	-82.8	-16.7	8.8	-80.8*
COc1cc(OC)c(NC(=O)CCc2ccccc2)cc1Cl	13.5	-0.3	49.7*	6.9
CCOC(=O)c1ccc(Nc2cc(C)nc(C)c2C(=O)OCC)cc1	1.4	-2.0	1.6	-6.5
CCOC(=O)/C(=C\c1ccc(Cl)cc1)c1nc2sc(C)c(C)c2c(=O)[nH]1	241.2*	7.5	0.3	184.9
SMILES	HSF1 activator	FXN GAA850 act	AHR activator	HSF1 inh
CCCCC(CC)Cn1c2nc3ccccc3nc2c2c(=N)oc(C)nc21 (centres undefined)	5.6	/	/	8.4
Cc1ccc(NC(=S)Nc2cccc3cnccc23)c(C)c1	72.6*	1.8	3.4	42.8
NS(=O)(=O)c1ccc(N/N=C/c2ccc3c(c2)OCO3)c([N+](=O)[O-])c1	2.3	2.3	113.9*	1.3
Nc1ccccc1SCc1c(Cl)cccc1Cl	6.4	-1.1	50.2*	0.9
COC(=O)Nc1nnc(/C=C/c2ccc(OC)cc2)s1	40.3	4.8	55.0*	10.0
CS(=O)(=O)Nc1ccc(-c2cccc3nccn23)cc1	/	-0.3	/	/
O=C(O)c1ccc(N/N=C/c2ccc3c(c2)OCO3)cc1	-76.1	-9.6	-5.8	-70.7*
CCCCNC(=S)NNC(=O)c1cc(-c2cccnc2)nc2ccccc12	-4.5	-1.1	53.9*	-4.8
CSc1ccccc1OCc1cc(C(=O)N(C)Cc2ccc(C)o2)no1	57.2*	2.6	5.5	39.7
O=C(NC1CCCC1)C(c1ccco1)N(C(=O)c1ccco1)c1ccccc1 (centres undefined)	-6.5	2.6	1.9	-1.6
CCc1ccc(NC(=O)CSc2nnnn2-c2cccnc2)cc1	0.0	-0.6	62.7*	-8.5
COc1ccc(CN(C)CC(O)COC(c2ccc(OC)cc2)c2ccc(OC)cc2)cc1 (centres undefined)	9.3	-3.0	3.1	-2.9
COc1cc2c(cc1OC)C(c1cccs1)N(C(=O)c1ccncc1)CC2 (centres undefined)	-17.5	-2.9	10.3	-1.5
O=c1[nH]c(COc2ccc(Cl)cc2Cl)nc2ccccc12	84.8*	3.7	17.7	56.7
COc1cc(OC)cc(C(=O)Nc2cc(NC(=O)c3ccco3)ccc2OC)c1	-2.5	-1.1	54.9*	1.9
Oc1[nH]c2ccc(Br)cc2c1N=Nc1ccc(C(F)(F)F)cn1	-24.0	0.5	64.4*	-4.4
OC1COC(OCc2ccccc2)C(O)C1O (centres undefined)	21.8	1.5	0.8	2.2
COC(=O)[C@]1(C)N[C@H](CN(C)C(=O)NC(C)C)[C@@H]2C(=O)N(Cc3ccccc3)C(=O)[C@@H]21	/	-1.8	-0.5	/
N#CC(C#N)=C/C=C(\Nc1ccc(Cl)cc1)c1ccc(Cl)cc1	3.4	-3.2	120.4*	-5.1
CCCc1cc2c(=O)c(-c3ccccn3)c(C)oc2cc1O	16.2	0.2	65.0*	-7.7
COc1ccc(C2CC(c3ccc(Br)cc3)=NN2C(=O)CSC2=NN3CCCC(=O)N=C3S2)cc1 (centres undefined)	-12.2	1.7	-0.1	-0.2
CC(C)(C)OC(=O)N[C@@H](Cc1ccccc1)c1nnc(SCC(=O)O)o1	-3.8	-0.4	-0.8	-2.1
CN(CC(=O)Nc1ccc(OC(F)(F)F)cc1)C(=O)Cc1ccc2c(c1)CCC2	/	1.5	11.5	/
NC(=O)CSc1nc2ccccc2c(=O)n1CCc1ccccc1	-2.6	0.3	74.8*	-7.0
O=C(Cn1c2ccccc2c(=O)c2ccccc21)Nc1ccccc1F	4.0	1.8	3.9	1.1
SMILES	HSF1 activator	FXN GAA850 act	AHR activator	HSF1 inh
CCc1ccccc1NC(=O)c1ccc(S(=O)(=O)N2CCCC2)cc1	-4.6	1.9	-0.4	-6.3
CCOc1ccc(C(=O)Nc2ncn[nH]2)cc1	1.3	2.1	23.4	-13.2
O=C(Nc1ccc(Cl)cc1)c1cc(S(=O)(=O)N2CCCCC2)ccc1N1CCOCC1	/	0.8	/	/
O=C(NCCc1ccccc1)c1ccc2c(c1)OCCCO2	-86.1	-13.6	-17.8	-82.8*
COc1ccccc1N=C1NC(=O)/C(=C/c2ccc(N(C)C)cc2)S1	19.8	-1.4	65.4*	11.5
Oc1ccc(C2=NN(c3ccccc3)C(c3ccc(F)cc3)C2)cc1 (centres undefined)	-79.8	2.1	5.0	-74.8*
Clc1ccc(C2=Nn3c(nnc3-c3cc(-c4ccccc4)n[nH]3)SC2)cc1	2.3	1.1	8.2	-0.3
COc1ccccc1-c1nnc(SC(C)C(=O)NCC2CCCO2)n1C (centres undefined)	/	1.8	/	/
N#Cc1ccc(-c2ccccc2)nc1SCC(=O)c1cc2ccccc2oc1=O	12.8	-0.8	55.2*	-1.7
O=C(NCCCN1CCOCC1)c1cc(-c2ccccc2)nc2ccccc12	-24.2	-0.4	3.3	1.1
Cc1ccc(NC(=O)CSc2nncn2-c2ccccn2)cc1Cl	3.1	-1.8	9.2	-6.4
